An excerpt weighted towards active compounds, which were near 3.5% of everything screened.
TEAD-YAP inh = TEAD-YAP interaction inhibition; HEK-TIYL cells, TEAD-Gal4/YAP UAS-luciferase luminescence; inhibition, % at 9.12 µM; 1.4% of 640,000 active; in the data active = inhibition above about 32%
GPR151 ag = activates the human receptor GPR151; PathHunter beta-arrestin GPR151 cells, luminescence; activation, % at 11.2 µM; 1% of 650,000 active; AID 1508602; in the data active = activation above about 4.9%
Target sequence (Q8TDV0 whole entry, looked up): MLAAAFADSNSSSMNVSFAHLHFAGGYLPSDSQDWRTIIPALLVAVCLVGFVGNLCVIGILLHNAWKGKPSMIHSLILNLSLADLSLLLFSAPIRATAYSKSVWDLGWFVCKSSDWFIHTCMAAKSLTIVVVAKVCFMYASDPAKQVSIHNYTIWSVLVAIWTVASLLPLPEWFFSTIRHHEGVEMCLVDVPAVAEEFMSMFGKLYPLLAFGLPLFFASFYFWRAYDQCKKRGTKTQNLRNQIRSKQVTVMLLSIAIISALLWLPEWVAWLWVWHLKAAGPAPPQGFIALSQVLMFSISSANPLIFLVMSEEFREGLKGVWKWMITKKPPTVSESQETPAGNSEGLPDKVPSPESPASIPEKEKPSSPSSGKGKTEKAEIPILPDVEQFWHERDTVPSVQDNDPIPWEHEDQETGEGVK
MITF primary = blocks human microphthalmia-associated transcription factor | O75030 | AlphaScreen MITF homodimerization, bead proximity signal | inhibition, % at 2.6 µM | 0.91% of 650,000 active | AID 1259374; in the data active = inhibition above about 50%
FBW7 act = activators of human E3 ligase FBW7. AlphaScreen FBW7–phospho-cyclin E peptide binding, activator screen. normalized activity (activation), % at 26.1 µM. 0.13% of 650,000 active; in the data active = normalized activity above about 1.9%;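 note: purified mutant Fbw7 with reduced substrate affinity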
Each line names hits and unclear results; the compound was inactive in the other large screens.

COc1ccc(CNC(=O)CN(c2ccccc2OC)S(C)(=O)=O)cc1	none
O=C1C(C=Nc2ccccc2O)=C(O)c2ccccc21	TEAD-YAP inh 49
CCOC(=O)c1ccccc1Nc1cn(C(C)=O)c2ccccc12	TEAD-YAP inh 51.8
NS(=O)(=O)c1ccc(CNC(=S)Nc2ccccc2)cc1	none
COc1cc(OC)cc(-c2nc(-c3ccccn3)no2)c1	none
CCCCNC(=O)/C(=C/c1ccc(OC)cc1)NC(=O)/C=C/c1ccccc1	none
COCCn1c(C)cc(C(=O)CSc2ccc(Cl)cc2)c1C	TEAD-YAP inh 88
S=c1nc2ccccc2c2nc(Cc3ccccc3)[nH]n12	none
Cc1csnc1NC(=O)c1c(N)nc2c(c1C(F)(F)F)OC1=C(CCCC1)O2	TEAD-YAP inh 79
COCCN(CC(=O)NC1CCCCC1)C(=O)/C=C/C(=O)c1ccc(OC)cc1O	TEAD-YAP inh 49
CC1=NOC(=O)/C1=C/c1ccc(O)cc1O	MITF primary 53
CCC(c1ccc(F)cc1)n1cc(C(=O)NCCN2CCCCC2)nn1 (stereo unspecified)	none
O=C1CN(Cc2ccccc2)c2ccccc2N1	TEAD-YAP inh 96
COc1ccc(OC)c(Cn2c(O)c(/C=C3\C=CC=N3)c(=O)[nH]c2=O)c1	TEAD-YAP inh 40
CC(=O)N[C@@H](Cc1cccc(C)c1)c1nc2ncc(-c3ccncc3)cc2[nH]1	TEAD-YAP inh 46
CC1=C(C)CC2C(=O)N(c3ccc(Br)cc3)C(=O)C2C1 (stereo unspecified)	none
c1ccc(-n2cnc3c(NC4CC4)nc(Nc4ccncc4)nc32)cc1	TEAD-YAP inh 38
CCOC(=O)c1cc(C(C)C)sc1NC(=O)/C=C/C(=O)O	TEAD-YAP inh 45
c1ccc2[nH]c(CNc3ncnc4nc(N5CCN(Cc6ccc7c(c6)OCO7)CC5)[nH]c34)nc2c1	TEAD-YAP inh 54
CC(=O)NCn1nnc(-c2ccccc2)n1	none
O=C(NCc1ccc(F)cc1)c1nn2c(c1Br)NC(c1ccccc1)CC2C(F)(F)F (stereo unspecified)	none
Nc1ccc(NC2=C(N3CCCCC3)C(=O)c3ccccc3C2=O)cc1	none
COc1ccccc1NC(CC(=O)c1ccccc1)C(=O)O (stereo unspecified)	TEAD-YAP inh 54
O=C(Nc1ccc([N+](=O)[O-])cc1)Nc1ccon1	TEAD-YAP inh 62
O=C(NC1CC1)c1csc(Nc2ccncn2)n1	none
Oc1ccc(-c2cnn3c(N4CCOCC4)ccnc23)cc1	TEAD-YAP inh 98
COC(=O)C1CCN(C(=O)/C(=C\c2ccccc2)c2ccccc2)CC1	none
CC(=O)NC(C)CCc1ccc(-c2csc(N)n2)cc1 (stereo unspecified)	TEAD-YAP inh 36
COc1ccc(-n2c(=S)[nH]c3cc(C(=O)NC4CCCCC4)ccc3c2=O)cc1OC	none
CCN(CC)c1cc(Nc2ccc(SC#N)cc2)c([N+](=O)[O-])c2nonc12	none
Fc1cc(-c2nc(Nc3ccc(-n4cnc(N5CCOCC5)n4)cc3)ncc2F)cc(N2CCOCC2)c1	none
OCCCNc1ccc2ncc(-c3ccc4c(c3)OCO4)n2n1	TEAD-YAP inh 61
COc1cc(OC)nc(Sc2ccccc2/C=N/O)n1	TEAD-YAP inh 57
COc1ccc2c(C)c(C)c(=O)oc2c1	none
COc1cc(C2C3=C(CC(C)(C)CC3=O)OC3=C2C(=O)CC(C)(C)C3)ccc1OCc1ccc(F)cc1	FBW7 act 2.0
COc1ccc(C(=O)NC(=S)Nc2cccc(C(=O)O)c2)cc1	TEAD-YAP inh 61.4
O=c1oc2cc(Cl)c(O)c(Cl)c2s1	MITF primary 55.0
CC(=O)N1CCCC(c2nnc(-c3ccccc3F)s2)C1 (stereo unspecified)	TEAD-YAP inh 81.8
O=C(NCCc1ccccc1)c1ccc(OC2CCN(C(=O)c3ccco3)CC2)cc1	TEAD-YAP inh 83
COc1ccc(-c2nc3ccccc3c(=O)n2NCc2ccc(Br)cc2)cc1OC	none
O=C(Nc1ccccc1Cl)c1cc(F)ccc1[N+](=O)[O-]	TEAD-YAP inh 79.8
CN(CCc1cnn(C)c1)Cc1ccc(OCC(O)CN2CCc3ccccc3C2)cc1 (stereo unspecified)	none
CCNC(=O)N1c2ccc(OCC)cc2C(C)=CC1(C)C	none
CCOc1ccc(S(=O)(=O)N2CC(=O)Nc3ccccc32)cc1	TEAD-YAP inh 42
Cc1cc(C=C2C(=O)NC(=O)NC2=O)c(C)n1-c1ccc(I)cc1	none
COc1ccc(C2CC(=O)C3=C(C2)NC(C)=C(C(=O)OC(C)C)C3c2cccc(Cl)c2)cc1OC (stereo unspecified)	TEAD-YAP inh 45.9
COc1ccc(CN2CCN(Cc3cc(OC)ccc3O)CC2)cc1	MITF primary 83
Cc1cc(C(=O)CSc2nc(N)cc(=O)[nH]2)c(C)n1Cc1cccs1	none
Cc1nc(C)n(-c2ccc(Nc3cc(-c4nn(-c5ccc(C#N)cc5)cc4-c4ccccc4)ccn3)cc2)n1	TEAD-YAP inh 41.7
Cc1cc(C(=O)CO/N=C/c2ccco2)c(C)n1Cc1ccco1	TEAD-YAP inh 53.0
CC(=O)Nc1ccc(/C=C2\CCc3ccccc3C2=O)cc1	TEAD-YAP inh 70
O=C1C(NC2CCCC2)=C(N2CCCCC2)C(=O)c2ccccc21	TEAD-YAP inh 86
C=CCN1C(=O)S/C(=C/c2c(F)cccc2Cl)C1=O	none
CCOC(=O)CS(=O)(=O)c1ccc(C(=O)N2CCN(c3cccc(C)c3)C(C)C2)cc1[N+](=O)[O-] (stereo unspecified)	TEAD-YAP inh 52
O=C(N/N=C/c1cccnc1)c1cc(Br)ccc1OCc1ccccc1	TEAD-YAP inh 33
Cc1ccc(N(CCC(N)=O)C(=O)CCl)cc1	TEAD-YAP inh 76
C=CCOc1cc(Br)c(CO)cc1OCC	none
O=c1oc2cc(Br)c(O)c(Br)c2s1	MITF primary 58.6
O=C(N/N=C/c1cc(I)ccc1O)c1cc(-c2ccccc2)n[nH]1	none
CC(C(=O)Nc1ccc(Cl)cn1)N1Cc2ccccc2C1=O (stereo unspecified)	TEAD-YAP inh 84.6
CCOC(=O)c1c(NC(=O)CSc2nnc(CNC(=O)c3ccccc3F)n2-c2cccc(Cl)c2)sc2c1CCC2	none
Cc1nc(-c2ccc(N3CCN(C(=O)COc4ccccc4F)CC3)nc2)no1	none
COc1cccc(/C=N/NC(=O)CCCCC(=O)N/N=C/c2cccc(OC)c2)c1	TEAD-YAP inh 73.6
CN1CCC(N(C)CC(O)COCc2ccccc2F)CC1 (stereo unspecified)	none
CCNc1cc(NCCN(C(C)C)C(C)C)ncn1	none
CCn1c(=O)c(-c2ccccc2)c(O)c2ccccc21	none
COc1ccc(-c2cncc3ccc(C(=O)NCc4cnc(C)cn4)nc23)cc1	TEAD-YAP inh 70.3
O=C1C(=O)N(Cc2cccc3ccccc23)c2ccc([N+](=O)[O-])cc21	TEAD-YAP inh 35.1
COc1ccc(/C=C2/SC(=Nc3ccc(F)cc3)NC2=O)c(OC)c1	TEAD-YAP inh 42
CC1C/C(=C/c2ccncc2)C(=O)/C(=C/c2ccncc2)C1 (stereo unspecified)	TEAD-YAP inh 94

Source: PubChem
